# Data published in publication PMC10726135, “HNF4α isoforms regulate the circadian balance between carbohydrate and lipid metabolism in the liver”.
# In all, about 18,000 sequences were measured (“log2 normalized intensity”: median about 0.36, highest 2% from about 7.3 on). Many of the other results were omitted from the sample, so the highest values are more common in it than they were.
# Molecular target: T1, HNF4alpha8 (COS-7 nuclear extract) (Homo sapiens, UniProt P41235-5 1-452)
# T1 sequence: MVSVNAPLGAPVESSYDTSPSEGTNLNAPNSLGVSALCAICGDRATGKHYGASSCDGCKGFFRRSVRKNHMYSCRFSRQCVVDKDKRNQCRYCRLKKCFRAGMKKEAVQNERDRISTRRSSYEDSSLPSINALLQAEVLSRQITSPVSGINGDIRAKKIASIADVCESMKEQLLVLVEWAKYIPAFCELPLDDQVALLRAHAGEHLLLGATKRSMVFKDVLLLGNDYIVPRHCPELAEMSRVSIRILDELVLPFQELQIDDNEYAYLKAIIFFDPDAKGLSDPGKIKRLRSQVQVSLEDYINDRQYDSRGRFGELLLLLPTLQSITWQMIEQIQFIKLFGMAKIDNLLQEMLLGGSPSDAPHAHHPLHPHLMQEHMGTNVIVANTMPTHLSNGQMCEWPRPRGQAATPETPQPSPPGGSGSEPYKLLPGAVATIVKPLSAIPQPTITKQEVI
# Experiment: protein-binding microarray; COS-7 nuclear extract on double-stranded Agilent 4x180k PBM; binding buffer, salt, pH and temperature not given in the material; high values mean tight binding
# Settings: chain copies: 2; label: 3' end of strand 1 on the slide; dsDNA, one strand shown
# In short: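 The binding signal is Agilent software's gProcessedSignal after background correction and normalization. Arrays were a custom Agilent SurePrint G3 4x180k design of double-stranded ~60-nt oligonucleotides with ~44,000 test sequences in quadruplicate, probed with nuclear extracts of COS-7 cells transiently expressing a human HNF4α isoform. Scans were made at 2-µm resolution on an Agilent G2565CA scanner.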
row,Sequence,binding signal [log2 normalized intensity]
1,GAGACAACTGCAACAGGAGGACCTCTGGATGCCTAGGGAGATTAGAGTATCGGTCGA,-0.854
2,GTTATCTAATGGAGAGGATGGGGACAAAGGGCCTAGGGAGATTAGAGTATCGGTCGA,2.55
3,AAACAATGACCTCTGCACCCTTCCCTGAGTGCCTAGGGAGATTAGAGTATCGGTCGA,4.47
4,CCTTTTTTGAAGGTTAAAGTCCATTTTTGAGCCTAGGGAGATTAGAGTATCGGTCGA,7.52
5,AGATGACCTTTGCCCTTGACTTTTTGTGGGGCCTAGGGAGATTAGAGTATCGGTCGA,7.72
6,CCTCAATGCTATCTCCCAGTTCTTTTGACCGCCTAGGGAGATTAGAGTATCGGTCGA,2.7
7,ATGTGGTCAAAACTTTGTTTGAGTTCCAAAGCCTAGGGAGATTAGAGTATCGGTCGA,1.01
8,ATTATCTGCTTTTATGACCTTTGACTGCAGGCCTAGGGAGATTAGAGTATCGGTCGA,7.32
9,AACCCCTTTTCAATTCCTTATCTCGTTCTGGCCTAGGGAGATTAGAGTATCGGTCGA,0.721
10,CTCTGTATTGTAAAAGAAAGTGAGCAGGCAGCCTAGGGAGATTAGAGTATCGGTCGA,-0.689
11,CTGGATGACCTTTGTCCTGGCACAACTGGAGCCTAGGGAGATTAGAGTATCGGTCGA,6.78
12,CTGGACTTTCCTTTGTTGGGAGACTTTTTAGCCTAGGGAGATTAGAGTATCGGTCGA,1.45
13,CCCCCCAAGTTGAAGCCATCCTCCCACCTCGCCTAGGGAGATTAGAGTATCGGTCGA,5.73
14,AAATCCCCGCCTTTGACACAGGCGACCTTCGCCTAGGGAGATTAGAGTATCGGTCGA,4.58
15,CCCCCGGCTCTACGCAAGTGGTACCTCCCGGCCTAGGGAGATTAGAGTATCGGTCGA,2.76
16,GACCTTTATATGTCCACCTTATCTAATGCCGCCTAGGGAGATTAGAGTATCGGTCGA,2.22
17,CCTTTGCACCAGAGATAATATGCTTACTTAGCCTAGGGAGATTAGAGTATCGGTCGA,0.614
18,GTGCTTGGACCTGCTCTGTTTTCTTTCGGTGCCTAGGGAGATTAGAGTATCGGTCGA,1.24
19,AGGTGAATGTACAAAGGTCAACGGCACAAGGCCTAGGGAGATTAGAGTATCGGTCGA,5.02
20,GGCTAAACCTAGCCCCCTTTCCCTTATCTTGCCTAGGGAGATTAGAGTATCGGTCGA,2.81
21,TGGCGTATGCAGCAGGGCAGCAGCCTGACCGCCTAGGGAGATTAGAGTATCGGTCGA,0.823
22,GGCTCCCTGGGGTTAAAATGTTTACTGAAGGCCTAGGGAGATTAGAGTATCGGTCGA,0.937

row,Sequence,binding signal [log2 normalized intensity]
1,ACCAACCTGTCCAAAGGTCATCTGTCACTCGCCTAGGGAGATTAGAGTATCGGTCGA,6.36
2,CATGGACTTTGAACCAAGATATGCTAACATGCCTAGGGAGATTAGAGTATCGGTCGA,5.27
3,CCTTTGAGGAGGCCTTTCCTGACCCCTCCTGCCTAGGGAGATTAGAGTATCGGTCGA,4.78
4,CACTTCTGAAAAAAATATTGAACAAAGATTGCCTAGGGAGATTAGAGTATCGGTCGA,0.276
5,AAAAACACCTGGTTCCTTGCAAGATAAGGGGCCTAGGGAGATTAGAGTATCGGTCGA,-0.239
6,TTGCTTAAGCATAGCAAAAGTGACCTTTGCGCCTAGGGAGATTAGAGTATCGGTCGA,9.23
7,TGGTACTATGACCTTTCACCTTTTAGCTTGGCCTAGGGAGATTAGAGTATCGGTCGA,6.25
8,CCTGTCTGACAGGATGAATTTATTGCCCTCGCCTAGGGAGATTAGAGTATCGGTCGA,3.21
9,TTAAGAACTGGAGTAAAGGTCACTCTTGCTGCCTAGGGAGATTAGAGTATCGGTCGA,3.94
10,CACCACTAGGAAACTGACCTTTGCTCATGAGCCTAGGGAGATTAGAGTATCGGTCGA,7.58
11,CCAATTCACAGAACTCCCTAAGTGGCCTCAGCCTAGGGAGATTAGAGTATCGGTCGA,0.0537
12,CTGTGGTCATTAATTAACTTGTGTTCAGAGGCCTAGGGAGATTAGAGTATCGGTCGA,1.07
13,GCACATGGCATGATCCCTGACTCATAGCTCGCCTAGGGAGATTAGAGTATCGGTCGA,-0.946
14,AGATCCATTGCATGTGCATTTCACAATAGGGCCTAGGGAGATTAGAGTATCGGTCGA,0.639
15,ATCCCGTGGACTTTGCCTGCCCATCCCGTGGCCTAGGGAGATTAGAGTATCGGTCGA,4.23
16,GGGCCCTGACCTCAAGTGACCTTTGACCTCGCCTAGGGAGATTAGAGTATCGGTCGA,12
17,TAGACTTTGGACCTGGCCTGCGGGGTCAGGGCCTAGGGAGATTAGAGTATCGGTCGA,6.35
18,ATTAGAGAACATGTACTTTGTACTGCTTATGCCTAGGGAGATTAGAGTATCGGTCGA,4.99
19,AAAGATTGCAGCAAGGAATTCAACCCTTGTGCCTAGGGAGATTAGAGTATCGGTCGA,2.23
20,GCCAAAGGTCAGAGTTGAACCCTTGGGGCTGCCTAGGGAGATTAGAGTATCGGTCGA,4.38
21,AACTTTGTTTGAGTTCCAAAGTCCATGTTCGCCTAGGGAGATTAGAGTATCGGTCGA,7.61
22,GGCGGCTAGTGTACAGGTGACCTTTGGAATGCCTAGGGAGATTAGAGTATCGGTCGA,9.41
